# Screening results: PubChem, The Scripps Research Institute Molecular Screening Center
# TbREL1 inh: TbREL1 RNA ligase inhibitors, primary screen, biochemical, FRET fluorescence; TbREL1 RNA ligation; inhibition, % at 9.66 µM; 0.49% of 89,000 active;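 active = inhibition above the mean inhibition across all screened compounds plus 3 SD, cut at about 11% in these data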;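 also: 0% = plate median of test wells and 100% = NSC42067 control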
# Target sequence (P86926 whole entry, looked up): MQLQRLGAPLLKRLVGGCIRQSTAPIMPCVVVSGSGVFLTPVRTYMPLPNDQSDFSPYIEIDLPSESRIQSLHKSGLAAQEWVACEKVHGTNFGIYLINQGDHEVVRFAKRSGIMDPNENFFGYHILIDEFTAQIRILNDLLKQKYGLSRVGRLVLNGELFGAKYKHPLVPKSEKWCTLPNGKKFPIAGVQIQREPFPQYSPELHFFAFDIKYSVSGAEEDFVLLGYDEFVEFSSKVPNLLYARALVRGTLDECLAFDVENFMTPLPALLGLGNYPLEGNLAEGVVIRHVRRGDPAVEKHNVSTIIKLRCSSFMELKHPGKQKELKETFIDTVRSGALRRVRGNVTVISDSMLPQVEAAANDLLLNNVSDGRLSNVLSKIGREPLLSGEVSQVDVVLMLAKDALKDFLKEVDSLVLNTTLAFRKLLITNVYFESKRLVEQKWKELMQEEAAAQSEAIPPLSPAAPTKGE
# TbREL1 conf: TbREL1 RNA ligase inhibitors, confirmation, biochemical, FRET fluorescence, triplicate; shares compounds with TbREL1 inh; TbREL1 RNA ligation; inhibition, % at 9.66 µM; 37% of 390 active;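 active = mean inhibition across replicates above a set limit taken from the earlier primary screen, cut at about 11% in these data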;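 also: 0% = REL1 with substrate and DMSO and 100% = REL1 plus control inhibitor NSC42067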
# Active calls of the source: *. The full list was thinned out, with hits kept by preference.
SMILES,TbREL1 inh,others
COc1cccc(-c2oc3c(c2C(=O)OCCN(C)C)C(O)CCC3)c1 (centres undefined),3,
O=C(NCCc1c[nH]c2ccccc12)OCc1cn(Cc2c(F)cccc2F)nn1,-3,
O=C(O)c1ccccc1-c1ccc(C=c2sc3nc4cc(Br)cnc4n3c2=O)o1,45*,TbREL1 conf=48*
Clc1cc(Cl)cc(CNC2CCC23CCC(c2ccccc2)CC3)c1 (centres undefined),1,
Cc1ccc(N(C(=O)Cc2c[nH]c3ccccc23)C(C(=O)NC2CCCCC2)c2ccco2)cc1 (centres undefined),11*,TbREL1 conf=-2
O=C(CSc1nnc(-c2ccco2)c(-c2ccco2)n1)Nc1ccccc1,24*,TbREL1 conf=8
CC(=O)N1CCN(c2cc(C)nc3nc(C)nn23)CC1,0,
Cc1c(Cl)cccc1NC(=S)N(CCN(C)C)C(C)c1ccccn1 (centres undefined),6,
CCN(CC)c1ccc(NC(=O)c2cc3c(C)nn(-c4ccccc4)c3s2)cc1,-7,
COc1ccccc1C=C1SC(=S)NC1=O,3,
CN(C(=O)CSc1ncnc2sccc12)c1c(N)n(Cc2ccccc2)c(=O)[nH]c1=O,12*,TbREL1 conf=2
COC(=O)C1=C(C)N(Cc2ccc(Cl)cc2)C(=S)NC1c1cccc(OC)c1 (centres undefined),-7,
COC(CNC(=O)[C@H](Cc1ccccc1)NC1(C(=O)NC2CCCCC2)CCC1)OC,-3,
c1ccc(-c2ccccc2OCCOCCN2CCCCC2)cc1,3,
c1ccc(-c2nnc3n2N=C(c2ccc4ccccc4c2)CS3)nc1,6,
O=S(=O)(c1ccc(Cl)cc1)N1CCN(Cc2ccc(O)c3ncccc23)CC1,0,
Cc1ccc(CN2CCCCC(NC(=O)Nc3cccc(F)c3)C2=O)cc1 (centres undefined),-1,
CC(COc1ccc(C#N)cc1)CN1CCC(C(O)(c2ccccc2)c2ccccc2)CC1 (centres undefined),6,
COC(=O)C1=C(C)N(Cc2cccc(C(F)(F)F)c2)C(=NCc2ccc(OC)cc2)NC1c1ccccc1C(F)(F)F (centres undefined),12*,TbREL1 conf=23*
CCCCCCCCN1C(=O)[C@@H](CC(=O)NCc2ccc(C)o2)C[C@@]2(C(=O)OC)C1=C[C@H](C(C)C)O[C@@H]2C1CC1,-4,
C=CCn1c(COc2ccc(Cl)cc2)nnc1SCC(=O)c1ccc(-c2ccccc2)cc1,1,
Cc1ccc(-n2c(SCC(=O)Nc3ccc4c(c3)OCCO4)nnc2-c2ccccn2)cc1,-5,
COC(=O)C1=C(C)N(Cc2ccccc2C(F)(F)F)C(=NCc2ccc(OC)cc2)NC1c1ccc(Cl)cc1 (centres undefined),12*,TbREL1 conf=16*
CCOc1ccc(-n2c(SCC(=O)Nc3ccc(S(=O)(=O)Nc4cc(C)nc(C)n4)cc3)nnc2-c2ccc(C)cc2)cc1,-3,
CSCCC(NC(=O)COc1ccccc1)C(=O)OCC(=O)c1ccccc1 (centres undefined),-3,
SMILES,TbREL1 inh,others
COc1ccc2cc(-c3cn(C(=O)N(c4ccccc4)c4ccccc4)nn3)ccc2c1,1,
CCCC1CCC2(CCCN2CCOC(=O)Nc2ccccc2C)CC1 (centres undefined),0,
COc1ccc(NC(=O)NNC(=O)CCn2nc(C)c([N+](=O)[O-])c2C)cc1OC,-1,
COC(=O)C1=C(C)N(Cc2cccc(C(F)(F)F)c2)C(=NCc2ccc(C(F)(F)F)cc2)NC1c1ccccc1C(F)(F)F (centres undefined),18*,TbREL1 conf=22*
Cc1nn(-c2ccccc2)c2sc(C(=O)NC3CCCc4ccccc43)cc12 (centres undefined),3,
O=C(CN1CCOCC1)Nc1ccc2c(c1)OC(F)(F)O2,4,
Cc1nn(C(=O)Cn2cc([N+](=O)[O-])cn2)c(C)c1Cl,11*,TbREL1 conf=4
CCOc1cc(NC(=O)CCl)c(OCC)cc1NC(=O)CCl,12*,TbREL1 conf=6
CN(c1ccccc1)S(=O)(=O)c1cccc(C(=O)NC2CC(C)(C)NC(C)(C)C2)c1,1,
Cc1ccc(OCc2nnc(SCC(=O)Nc3ccc4c(c3)OCO4)n2Cc2ccco2)cc1,-3,
CCOC(=O)c1ccc(CC(=O)c2ccc(O)c(O)c2O)o1,35*,TbREL1 conf=84*
Cc1ccc(CN2CCCCC(NC(=O)c3cccc(C(F)(F)F)c3)C2=O)cc1 (centres undefined),-3,
CC(=O)Nc1ccc(NC(=O)c2cccc3ccccc23)cc1,3,
NC(=O)c1ccc2nc(NC(=O)c3ccc(N)cc3)sc2c1,4,
CCOC(=O)Cn1c2ccc(C)cc2c2nc(C)sc21,55*,TbREL1 conf=5
COC(=O)C1=C(C)N(Cc2ccc(F)cc2)C(=S)NC1c1ccc(F)cc1 (centres undefined),-1,
Cc1ccc(C(=O)NN2C(=O)c3ccc(S(=O)(=O)c4ccc(C(=O)O)cc4)cc3C2=O)cc1,3,
CCC(=O)Nc1cc(C)c(NC(=O)C23CC4CC(CC(C4)C2)C3)cn1,-3,
CCC[C@H]1[C@@H](NC(=O)c2ccc(OC)cc2)CC[C@@]23CCCN2C(=O)CCC[C@@H]13,-4,
C[C@H]1[C@@H](OC(=O)NC2CCCCC2)CC[C@@]23CCCN2C(=O)CCC[C@@H]13,10,
Cc1cc(N2CCCN(C)CC2)n2nc(C)nc2n1,3,
c1ccc(C[C@H]2CNCCN2CCCCC2CCCCC2)cc1,6,
O=C(CSc1ncnc2scc(-c3ccc(Cl)cc3)c12)Nc1ccccc1-c1ccccc1,5,
O=C(NC1CCCCN(Cc2ccc(Cl)cc2)C1=O)C(c1ccccc1)c1ccccc1 (centres undefined),-2,
COc1cccc(OC)c1OCCCSc1nc(C)cc(=O)[nH]1,4,
SMILES,TbREL1 inh,others
O=C(NCc1cc(C(F)(F)F)ccc1Cl)c1cccc2c1C(=O)c1ccc(N3CCOCC3)cc1S2(=O)=O,0,
CSc1ccccc1NC(=O)CN(C)CC(=O)Nc1ccccc1F,12*,TbREL1 conf=3
Cn1cccc1[C@]1(O)C(=O)Nc2ccc(F)cc21,1,
COc1ccc(-n2c(SCc3cccc4ccccc34)nnc2-c2ccccc2)cc1,4,
Cc1cc(C)c2c(=O)n3c(nc2c1)C(Cc1ccccc1)NC(=O)c1cc2ccccc2cc1-3 (centres undefined),4,
CCCC1CCC2(CC1)CCC2OC(=O)Nc1ccccc1C (centres undefined),5,
COc1cc2c(cc1NC(=O)CSc1nnc(-c3ccccc3C)n1Cc1ccco1)oc1ccccc12,0,
COC(=O)C1=C(C)N(Cc2ccccc2C(F)(F)F)C(=NCc2ccc3c(c2)OCO3)NC1c1cccc(Cl)c1 (centres undefined),14*,TbREL1 conf=14*
CN(C)CCCN(C(=O)c1ccc(S(=O)(=O)N2CCc3ccccc32)cc1)c1nc2ccc(Cl)cc2s1,6,
CCOc1ccc(-n2c(COc3ccc(C)cc3)nnc2SCC(=O)Nc2ccc(F)c(F)c2)cc1,-1,
